From PubChem
Shiga toxin inh – Shiga toxin inhibition; Vero cells, Shiga toxin protein synthesis inhibition reporter; inhibition, % at 38.7 µM; 290,000 tested, 9.2% active; in the data active = inhibition mostly above about 28%, no sharp cut-off; inactive = mostly below about 43%; note: 0% is about no effect
Sm TGR block – inhibitors of Schistosoma mansoni thioredoxin glutathione reductase; Q962Y6; purified TGR, DTNB reduction, TNB absorbance 405 nm; Potency, µM (top dose mostly 114 µM), without a hit: at the highest dose activity change, negative = inhibition, most hits filed as inhibitors; 360,000 tested, 3% active; note: potency is the fitted concentration of half-maximal effect; % is set by controls: 0 for no effect and ±100 for the full control effect; nearly all actives have a fitted effect of over 60% in size
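TGR 20 nM + NADPH 100 uM (dispensed conc.), cpd preinc 15 min RT; start with NADPH (500 uM addition) then DTNB (15 mM addition). Kinetic TNB absorbance, 405 nm filter. Four-parameter Hill fit across titration.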
CHX counter – counter-screen hit for Shiga toxin inhibitors, cycloheximide. max response, %. 300,000 tested, 12% active. cell reporter, cycloheximide protein synthesis inhibition counterscreen; in the data active = max response mostly above about 13%, no sharp cut-off; inactive = mostly below about 14%; note: read at 38.3 µM for the half of the compounds with a filed dose; 0% is about no effect
FBPA Giardia inh – Giardia lamblia aldolase inhibition; purified Giardia FBPA; 290,000 tested, 0.71% active; A8B2U2; Potency, µM (highest dose often 59.6 µM), for the others: at the top dose activity, negative = inhibition, most hits filed as inhibitors; note: potency is the fitted concentration of half-maximal effect; % is set by controls: 0 for no effect and ±100 for the full control effect; nearly all actives have a fitted effect of over 55% in size
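Giardia FBPA (40 nM reagent) was preincubated 10 min at RT with compound (up to 57.5 uM final), then substrate plus GAPDH/TPI/NAD/arsenate coupling system with diaphorase/resazurin was added; resorufin fluorescence (525/598 nm) was read after 20 min.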
Tb PYK inh – blocks Trypanosoma brucei pyruvate kinase; Q57TT1; TbPYK enzyme, Kinase-Glo Plus ATP luminescence, 45 min; Potency, µM (series often up to 76.8 µM), for inactives: at the highest dose activity, negative = inhibition, usual class: inhibitors; 410,000 tested, 0.12% active; AID 624173; note: potency is the fitted concentration of half-maximal effect; % is set by controls: 0 for no effect and ±100 for the full control effect; nearly all actives have a fitted effect of over 50% in size
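Assay buffer: 50 mM TEA pH 7.2, 100 mM KCl, 10 mM MgCl2, 0.05% BSA, 0.01% Tween-20. Pyruvate kinase from T. brucei plus substrate met compound, then ADP (130 uM final). Luminescence was read post 45 min RT.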
LmPK inh – inhibitors of Leishmania mexicana pyruvate kinase. purified LmPK, Kinase-Glo ATP luminescence, 1 h. Potency, µM (top dose mostly 57.5 µM), for the others: at the highest dose activity change, negative = inhibition, actives largely listed as inhibitors. 290,000 tested, 0.37% active; note: potency is the fitted concentration of half-maximal effect; % is set by controls: 0 for no effect and ±100 for the full control effect
Target sequence (Q27686 whole entry, looked up): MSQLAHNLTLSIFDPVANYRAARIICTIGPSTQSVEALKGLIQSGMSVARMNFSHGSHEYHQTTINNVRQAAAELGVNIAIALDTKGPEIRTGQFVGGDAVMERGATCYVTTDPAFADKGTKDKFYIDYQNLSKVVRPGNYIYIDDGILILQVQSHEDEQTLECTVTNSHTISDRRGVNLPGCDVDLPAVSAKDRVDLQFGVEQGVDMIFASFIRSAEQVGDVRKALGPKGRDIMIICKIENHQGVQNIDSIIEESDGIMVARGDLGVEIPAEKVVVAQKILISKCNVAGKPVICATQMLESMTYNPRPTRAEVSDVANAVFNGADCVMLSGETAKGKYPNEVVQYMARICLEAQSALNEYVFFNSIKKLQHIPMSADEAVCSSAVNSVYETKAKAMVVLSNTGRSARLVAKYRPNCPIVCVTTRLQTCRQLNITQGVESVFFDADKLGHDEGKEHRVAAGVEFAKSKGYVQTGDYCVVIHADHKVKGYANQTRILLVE
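ATP generated from ADP (0.1 mM) and PEP (0.5 mM) by 0.1 nM LmPK over 1 h at room temperature (pH 7.2 imidazole buffer) was detected by coupled luciferase luminescence. Values were normalized to uninhibited and no-enzyme wells.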
* marks the source's active call; other numbers are inactive results; ? = inconclusive; nt = no result shown. The entries come from a sample that favours hits as a whole. Unless noted, calls come from the whole dose curve; as a rule, active = well fitted curve in the direction sought with a large enough effect; inconclusive = small, poorly fitted or top-dose-only effect, or another doubt; inactive = no such curve, though single readings can be large; an effect the other way counts as inactive or inconclusive.

SMILES | Shiga toxin inh | Sm TGR block | CHX counter | FBPA Giardia inh | Tb PYK inh | LmPK inh
Cc1ccc(S(=O)(=O)Oc2ccc3ccc(O)cc3c2)cc1 | nt | 2.9% | 28.8* | -5.9% | 0.2% | -2.2%
Cc1cccc(NC(=O)CCSc2ccccn2)c1 | 74.0* | 4.1% | 74.8* | -4.7% | -5.6% | 2.2%
CCOc1cccc(/C=N/NC(=O)c2cccnc2)c1O | 32.6 | -0.8% | 21.2* | -17.6% | -13.0% | -4.1%
Cc1ccc(OCC(=O)Nc2cccc(O)c2)cc1C | 78.6* | -2.1% | 40.3* | -7.4% | -18.7% | -4.2%
CNC(=S)N/N=C(\C)c1ccc2c(c1)OCCO2 | 35.9 | -32.2% | 19.1* | -27.4% | -3.4% | -0.7%
C[C@H]1CN([C@@H](C)CO)S(=O)(=O)c2ccc(Br)cc2O[C@H]1CN(C)S(=O)(=O)c1ccccc1 | nt | nt | nt | nt | 5.1% | nt
COc1cccc(C(=O)Cn2c(=N)n(C)c3ccccc32)c1 | 29.9 | -2.2% | 30.6* | 8.0% | 3.1% | -10.8%
COc1cc(C(C2C(=O)CC(C)(C)CC2=O)C2C(=O)CC(C)(C)CC2=O)cc(OC)c1OC | 4.3 | 25.1µM* | -3.4 | -11.8% | ? | -0.2%
COc1ccccc1NC(=O)Nc1nc(CC(=O)Nc2cc(F)ccc2F)cs1 | nt | 8.2% | nt | nt | -6.3% | nt
CCCN1CCC(=O)N(C(CSc2ccc(C)cc2)CC(C)C)CC1 (configuration not stated) | 77.2* | nt | 42.2* | -1.0% | nt | nt
Cc1cc(OCC(=O)NNC(=S)NCC2CCCO2)cc(C)c1Cl (configuration not stated) | 33.0 | 1.3% | 17.5* | nt | ? | -3.4%
O=C(O)c1ccc(COc2ccc3ccccc3c2)o1 | 93.8* | ? | 42.3* | ? | -3.2% | -17.8%
Cc1nc2ccc(NC(=S)NC3CCCCC3)cc2nc1C | 101.9* | ? | 42.3* | ? | -4.7% | 5.8%
COc1ccc(C(=O)OCC(=O)c2c[nH]c3ccccc23)cc1OC | nt | -12.9% | nt | nt | 1.5% | nt
CC1(C)CC(=O)C(C(C2=C(O)CC(C)(C)CC2=O)c2ccco2)C(=O)C1 (configuration not stated) | -13.1 | ? | -1.2 | nt | ? | -1.8%
CC(=O)c1ccc(NS(=O)(=O)c2cccc(S(=O)(=O)c3ccc(Cl)cc3)c2)cc1 | nt | -10.7% | nt | nt | 0.4% | nt
O=C(NCc1cn2ccccc2n1)c1ccccc1 | 21.1 | 5.1% | 9.6 | 0.0% | 0.3% | -0.1%
O=C(OCc1cn([C@H]2CN(CC3CCCCC3)[C@@H](c3ccc(Cl)cc3)C[C@@H]2O)nn1)c1ccccc1 | nt | nt | nt | nt | 2.7% | nt
C/C(=N\NC(=O)c1cc(C(C)C)[nH]n1)c1ccncc1 | 48.9* | -0.2% | 31.6 | 9.9% | -4.9% | 4.2%
COc1ccc(C(C)=O)cc1COC(=O)CCCN1C(=O)c2ccccc2C1=O | -8.2 | 8.91µM* | -1.2 | 0.4% | -3.2% | 0.6%
CCCCc1c(-c2ccccc2OC)ncn1CCc1ccccc1Cl | nt | nt | nt | nt | 5.2% | nt
CC(=O)c1ccccc1C(=O)N1CCCC(CNC(=O)c2ccccc2Cl)C1 (configuration not stated) | 31.8 | -10.1% | 27.3* | -9.6% | -26.9% | -1.0%
CCC(C(=O)NCCN1CCOCC1)n1c2ccccc2c2nc(=O)cc(C)n21 (configuration not stated) | -4.5 | -8.4% | -7.4 | nt | 1.7% | -10.1%
O=C(Nc1ccc(Cl)cc1)N1CCCC1 | 35.6 | -21.2% | 13.9* | 1.0% | 3.9% | -2.4%
O=C(Nc1cc(Cl)ncn1)c1ccccc1 | nt | nt | nt | nt | -4.4% | nt
O=C(COC(=O)COc1ccccc1F)Nc1ccc(Cl)cn1 | 0.9 | 8.2% | -1.7 | -0.5% | 0.1% | 2.6%
CC12CCC(C(=O)NC(c3ccccc3)c3ccccc3)(OC1=O)C2(C)C (configuration not stated) | -7.9 | 16.7% | -1.9 | -0.1% | 1.9% | 0.1%
O=C(Cn1nc(C(=O)O)c2ccccc2c1=O)c1cc(F)ccc1F | 21.5 | -0.4% | 11.9 | -0.4% | ? | 5.3%
O=C(CSc1nccc(=O)[nH]1)Nc1cccc2ccccc12 | -8.4 | -7.9% | -1.2 | nt | -1.4% | 0.1%
CC(=O)C(Cc1ccccc1)NC(=O)COC(=O)c1cc(S(=O)(=O)N2CCOCC2)ccc1F (configuration not stated) | nt | nt | nt | nt | 2.9% | nt
